Laboratory results taken from PubChem BioAssay (NCATS).
Records with an inconclusive call do not appear. Activity calls are given as the source filed them. Unless noted, the call rests on the fitted dose curve; in most records, active means well fitted curve in the direction sought with a large enough effect; inconclusive means small, poorly fitted or top-dose-only effect, or another doubt; inactive means no such curve, though single readings can be large; an effect the other way counts as inactive or inconclusive.

Assays:
[1] = biological target: ATP-dependent 6-phosphofructokinase (Trypanosoma brucei brucei) (UniProt O15648); assay: qHTS Assay to Find Inhibitors of T. brucei phosphofructokinase: hit validation (AID 492961);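 further: luminescence reports ADP formed as PFK phosphorylates fructose-6-phosphate with ATP; on the % scale 0 is the no-effect control and ±100 the full control effect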
Procedure, shortened: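 Percent activity derived from corrected luminescence, normalized between 0x and 1x enzyme controls, then fitted to concentration-response curves. Conditions: 1.25 nM PFK, 0.1 mM ATP, 0.5 mM F6P, 45 min RT.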

[2] = biological target: Ubiquitin carboxyl-terminal hydrolase 1 (Homo sapiens) (UniProt O94782); assay: Inhibitors of USP1/UAF1: Pilot qHTS (AID 504865);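 further: rhodamine fluorescence freed from ubiquitin-rhodamine substrate followed over time; top concentration of the series differs between compounds; on the % scale 0 is the no-effect control and ±100 the full control effect; nearly all actives have a fitted effect of over 35% in size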
Procedure, shortened: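 USP1/UAF1 complex (1nM) preincubated with compound 15 min at room temperature, then Ub-Rho substrate (150nM final) added. Fluorescence read kinetically at 480/540 nm, 6 reads every 60 seconds. Buffer: 50mM HEPES pH 7.8, 0.5mM EDTA, 0.1 mg/ml BSA, 1mM TCEP, 0.01% Tween-20.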

[3] = biological target: Luciferin 4-monooxygenase (Photinus pyralis) (UniProt P08659); assay: Biochemical firefly luciferase enzyme assay for NPC (AID 624030);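 further: purified P. pyralis luciferase at 10 nM with luciferin and ATP substrate; 0% = DMSO and -100% = full luciferase inhibition by PTC124 control; nearly all actives have a fitted effect of over 70% in size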
Procedure, shortened: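 Counter-screen for direct inhibition of the luciferase enzyme by approved-drug library compounds, run at 10 nM enzyme in 50 mM Tris acetate (final). Luminescence was read within 5 min of enzyme-buffer addition and normalized to PTC124 versus DMSO (0%).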

[4] = S16 Schwann cell PMP22 intronic element firefly luciferase assay (AID 624032);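 further: plate controls were DMSO for no effect and PTC124 positive control mean for full effect; nearly all actives have a fitted effect of over 30% in size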
Procedure, shortened: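 Rat S16 Schwann cells stably carrying a PMP22 intronic element-driven Fluc reporter were seeded overnight, then exposed to compounds for 24 h at 37 °C. Luminescence was normalized to PTC124 (positive control) and DMSO (0% activity).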

[5] = S16 Schwann cell PMP22 intronic element beta-lactamase assay (AID 624044; calls by dose curve;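 further: 0% = DMSO and -100% = potassium clavulanate positive control; nearly all actives have a fitted effect of over 15% in size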)
Procedure, shortened: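 Beta-lactamase reporter under a PMP22 intronic regulatory element in stable S16 rat Schwann cells; 24 h compound exposure. 460 nm blue signal normalized between DMSO (0%) and potassium clavulanate, with 535 nm FRET tracking viability; curves classed by r2 and response.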

[6] = NCATS anti-infectives library activity on HEK293 viability as a counter-qHTS vs the C. elegans viability qHTS (AID 1745854);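 further: HEK293 cells exposed to compounds for 24 hr before the viability read; on the % scale 0 is the no-effect control and ±100 the full control effect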
Procedure, shortened: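 Compound titrations (final up to 41.7 uM) were incubated with HEK293 cells for 24 hr at 37C under 5% CO2. Viable cells were quantified with CellTiter-Glo after 10 min at ambient temperature.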

[7] = biological target: Glutathione peroxidase 1 (Homo sapiens) (UniProt P07203); assay: Primary qHTS Assay for Inhibitors of Recombinant Selenoprotein Glutathione Peroxidase 1 (GPX1) (AID 1845191); further: on the % scale 0 is the no-effect control and ±100 the full control effect; nearly all actives have a fitted effect of over 65% in size
Procedure, shortened: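 GPX1 10 nM, GR 100 nM, GSH 1 mM, NADPH 0.5 mM, CHP 0.5 mM (final). 30-min cpd preincubation, RT. Ex340/Em450 read t=0, t=15 min.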

[8] = biological target: Phospholipid hydroperoxide glutathione peroxidase GPX4 (Homo sapiens) (UniProt P36969); assay: Primary qHTS Assay for Inhibitors of Recombinant Selenoprotein Glutathione Peroxidase 4 (GPX4) (AID 1845192); further: nearly all actives have a fitted effect of over 65% in size
Procedure, shortened: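 qHTS, GR-coupled: GPX4 200 nM + cpd 30 min RT → GSH 1 mM, NADPH 0.5 mM, GR 100 nM → CHP 0.5 mM start; fluor 340/450 at t0 and t15 min; no-enzyme wells as control.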

[9] = qHTS profiling for inhibitors of Plasmodium falciparum proliferation (AID 504749); further: nearly all actives have a fitted effect of over 60% in size; further: potency means the concentration at half of the fitted maximal effect;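 on activity, negative = inhibition: 0% = DMSO vehicle and full inhibition = artemisinin control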; details: P. falciparum in erythrocytes, SYBR Green DNA, 72 h, at 28.7 µM (top of the series)
Procedure, shortened: (§1)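 Fluorescence of SYBR Green-bound parasite DNA, read at 485/535 nm, served as the growth measure. Infected erythrocytes were cultured with compound 72 h; artemisinin (0.29 uM) and DMSO wells defined the normalization range.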

3D7 = assay: as above; details: P. falciparum in erythrocytes, SYBR Green DNA, 72 h; series mostly up to 28.7 µM
Procedure, shortened: as §1

7G8 = assay: as above; details: P. falciparum in erythrocytes, SYBR Green DNA, 72 h; series mostly up to 28.7 µM
Procedure, shortened: as §1

AA1029 = assay: as above; details: P. falciparum in erythrocytes, SYBR Green DNA, 72 h; series mostly up to 28.7 µM
Procedure, shortened: as §1

AS120 = assay: as above; details: P. falciparum in erythrocytes, SYBR Green DNA, 72 h; series mostly up to 28.7 µM
Procedure, shortened: as §1

ATS189 = assay: as above; details: P. falciparum in erythrocytes, SYBR Green DNA, 72 h; series mostly up to 28.7 µM
Procedure, shortened: as §1

ATS95 = assay: as above; details: P. falciparum in erythrocytes, SYBR Green DNA, 72 h; series mostly up to 28.7 µM
Procedure, shortened: as §1

C2A = assay: as above; details: P. falciparum in erythrocytes, SYBR Green DNA, 72 h; series mostly up to 28.7 µM
Procedure, shortened: as §1

CP185 = assay: as above; details: P. falciparum in erythrocytes, SYBR Green DNA, 72 h; series mostly up to 28.7 µM
Procedure, shortened: as §1

CP191 = assay: as above; details: P. falciparum in erythrocytes, SYBR Green DNA, 72 h; series mostly up to 28.7 µM
Procedure, shortened: as §1

CP192 = assay: as above; details: P. falciparum in erythrocytes, SYBR Green DNA, 72 h; series mostly up to 28.7 µM
Procedure, shortened: as §1

CP194 = assay: as above; details: P. falciparum in erythrocytes, SYBR Green DNA, 72 h; series mostly up to 28.7 µM
Procedure, shortened: as §1

CP201 = assay: as above; details: P. falciparum in erythrocytes, SYBR Green DNA, 72 h; series mostly up to 28.7 µM
Procedure, shortened: as §1

CP215 = assay: as above; details: P. falciparum in erythrocytes, SYBR Green DNA, 72 h; series mostly up to 28.7 µM
Procedure, shortened: as §1

CP217 = assay: as above; details: P. falciparum in erythrocytes, SYBR Green DNA, 72 h; series mostly up to 28.7 µM
Procedure, shortened: as §1

CP237 = assay: as above; details: P. falciparum in erythrocytes, SYBR Green DNA, 72 h; series mostly up to 28.7 µM
Procedure, shortened: as §1

CP238 = assay: as above; details: P. falciparum in erythrocytes, SYBR Green DNA, 72 h; series mostly up to 28.7 µM
Procedure, shortened: as §1

CP247 = assay: as above; details: P. falciparum in erythrocytes, SYBR Green DNA, 72 h; series mostly up to 28.7 µM
Procedure, shortened: as §1

CP250 = assay: as above; details: P. falciparum in erythrocytes, SYBR Green DNA, 72 h; series mostly up to 28.7 µM
Procedure, shortened: as §1

CP252 = assay: as above; details: P. falciparum in erythrocytes, SYBR Green DNA, 72 h; series mostly up to 28.7 µM
Procedure, shortened: as §1

CP256 = assay: as above; details: P. falciparum in erythrocytes, SYBR Green DNA, 72 h; series mostly up to 28.7 µM
Procedure, shortened: as §1

CP260 = assay: as above; details: P. falciparum in erythrocytes, SYBR Green DNA, 72 h; series mostly up to 28.7 µM
Procedure, shortened: as §1

CP262 = assay: as above; details: P. falciparum in erythrocytes, SYBR Green DNA, 72 h; series mostly up to 28.7 µM
Procedure, shortened: as §1

CP265 = assay: as above; details: P. falciparum in erythrocytes, SYBR Green DNA, 72 h; series mostly up to 28.7 µM
Procedure, shortened: as §1

CP266 = assay: as above; details: P. falciparum in erythrocytes, SYBR Green DNA, 72 h; series mostly up to 28.7 µM
Procedure, shortened: as §1

CP269 = assay: as above; details: P. falciparum in erythrocytes, SYBR Green DNA, 72 h; series mostly up to 28.7 µM
Procedure, shortened: as §1

CP297 = assay: as above; details: P. falciparum in erythrocytes, SYBR Green DNA, 72 h; series mostly up to 28.7 µM
Procedure, shortened: as §1

CP315 = assay: as above; details: P. falciparum in erythrocytes, SYBR Green DNA, 72 h; series mostly up to 28.7 µM
Procedure, shortened: as §1

CP329 = assay: as above; details: P. falciparum in erythrocytes, SYBR Green DNA, 72 h; series mostly up to 28.7 µM
Procedure, shortened: as §1

DFO2036 = assay: as above; details: P. falciparum in erythrocytes, SYBR Green DNA, 72 h; series mostly up to 28.7 µM
Procedure, shortened: as §1

DIV17 = assay: as above; details: P. falciparum in erythrocytes, SYBR Green DNA, 72 h; series mostly up to 28.7 µM
Procedure, shortened: as §1

Dd2 = assay: as above; details: P. falciparum in erythrocytes, SYBR Green DNA, 72 h; series mostly up to 28.7 µM
Procedure, shortened: as §1

ECU = assay: as above; details: P. falciparum in erythrocytes, SYBR Green DNA, 72 h; series mostly up to 28.7 µM
Procedure, shortened: as §1

FAB9 = assay: as above; details: P. falciparum in erythrocytes, SYBR Green DNA, 72 h; series mostly up to 28.7 µM
Procedure, shortened: as §1

GB4 = assay: as above; details: P. falciparum in erythrocytes, SYBR Green DNA, 72 h; series mostly up to 28.7 µM
Procedure, shortened: as §1

HB3 = assay: as above; details: P. falciparum in erythrocytes, SYBR Green DNA, 72 h; series mostly up to 28.7 µM
Procedure, shortened: as §1

JCK = assay: as above; details: P. falciparum in erythrocytes, SYBR Green DNA, 72 h; series mostly up to 28.7 µM
Procedure, shortened: as §1

N140 = assay: as above; details: P. falciparum in erythrocytes, SYBR Green DNA, 72 h; series mostly up to 28.7 µM
Procedure, shortened: as §1

PAD = assay: as above; details: P. falciparum in erythrocytes, SYBR Green DNA, 72 h; series mostly up to 28.7 µM
Procedure, shortened: as §1

PC15 = assay: as above; details: P. falciparum in erythrocytes, SYBR Green DNA, 72 h; series mostly up to 28.7 µM
Procedure, shortened: as §1

PC26 = assay: as above; details: P. falciparum in erythrocytes, SYBR Green DNA, 72 h; series mostly up to 28.7 µM
Procedure, shortened: as §1

PC49 = assay: as above; details: P. falciparum in erythrocytes, SYBR Green DNA, 72 h; series mostly up to 28.7 µM
Procedure, shortened: as §1

SC27B = assay: as above; details: P. falciparum in erythrocytes, SYBR Green DNA, 72 h; series mostly up to 28.7 µM
Procedure, shortened: as §1

TAB109 = assay: as above; details: P. falciparum in erythrocytes, SYBR Green DNA, 72 h; series mostly up to 28.7 µM
Procedure, shortened: as §1

TAB113 = assay: as above; details: P. falciparum in erythrocytes, SYBR Green DNA, 72 h; series mostly up to 28.7 µM
Procedure, shortened: as §1

TAB165 = assay: as above; details: P. falciparum in erythrocytes, SYBR Green DNA, 72 h; series mostly up to 28.7 µM
Procedure, shortened: as §1

Sequence of Luciferin 4-monooxygenase (Photinus pyralis) (P08659 whole entry, looked up): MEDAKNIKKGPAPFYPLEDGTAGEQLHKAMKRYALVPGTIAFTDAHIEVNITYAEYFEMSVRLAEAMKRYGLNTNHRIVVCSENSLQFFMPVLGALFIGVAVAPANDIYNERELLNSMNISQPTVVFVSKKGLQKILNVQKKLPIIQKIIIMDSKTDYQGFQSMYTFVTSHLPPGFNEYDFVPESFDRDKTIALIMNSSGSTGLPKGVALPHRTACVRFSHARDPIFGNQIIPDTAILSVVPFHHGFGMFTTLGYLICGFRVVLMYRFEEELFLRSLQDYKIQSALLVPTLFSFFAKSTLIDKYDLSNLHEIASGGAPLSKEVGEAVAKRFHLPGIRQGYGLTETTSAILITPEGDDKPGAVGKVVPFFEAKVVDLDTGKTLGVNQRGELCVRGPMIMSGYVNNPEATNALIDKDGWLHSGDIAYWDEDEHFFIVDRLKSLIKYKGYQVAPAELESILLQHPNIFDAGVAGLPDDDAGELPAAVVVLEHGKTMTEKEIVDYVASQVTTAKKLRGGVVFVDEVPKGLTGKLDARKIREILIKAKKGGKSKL
Sequence of Glutathione peroxidase 1 (Homo sapiens) (P07203 whole entry, looked up): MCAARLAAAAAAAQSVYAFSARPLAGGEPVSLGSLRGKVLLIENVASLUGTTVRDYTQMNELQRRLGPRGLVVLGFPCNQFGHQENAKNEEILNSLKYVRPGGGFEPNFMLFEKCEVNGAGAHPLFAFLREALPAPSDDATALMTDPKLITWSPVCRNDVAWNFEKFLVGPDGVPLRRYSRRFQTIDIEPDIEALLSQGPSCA
Sequence of Ubiquitin carboxyl-terminal hydrolase 1 (Homo sapiens) (O94782 whole entry, looked up): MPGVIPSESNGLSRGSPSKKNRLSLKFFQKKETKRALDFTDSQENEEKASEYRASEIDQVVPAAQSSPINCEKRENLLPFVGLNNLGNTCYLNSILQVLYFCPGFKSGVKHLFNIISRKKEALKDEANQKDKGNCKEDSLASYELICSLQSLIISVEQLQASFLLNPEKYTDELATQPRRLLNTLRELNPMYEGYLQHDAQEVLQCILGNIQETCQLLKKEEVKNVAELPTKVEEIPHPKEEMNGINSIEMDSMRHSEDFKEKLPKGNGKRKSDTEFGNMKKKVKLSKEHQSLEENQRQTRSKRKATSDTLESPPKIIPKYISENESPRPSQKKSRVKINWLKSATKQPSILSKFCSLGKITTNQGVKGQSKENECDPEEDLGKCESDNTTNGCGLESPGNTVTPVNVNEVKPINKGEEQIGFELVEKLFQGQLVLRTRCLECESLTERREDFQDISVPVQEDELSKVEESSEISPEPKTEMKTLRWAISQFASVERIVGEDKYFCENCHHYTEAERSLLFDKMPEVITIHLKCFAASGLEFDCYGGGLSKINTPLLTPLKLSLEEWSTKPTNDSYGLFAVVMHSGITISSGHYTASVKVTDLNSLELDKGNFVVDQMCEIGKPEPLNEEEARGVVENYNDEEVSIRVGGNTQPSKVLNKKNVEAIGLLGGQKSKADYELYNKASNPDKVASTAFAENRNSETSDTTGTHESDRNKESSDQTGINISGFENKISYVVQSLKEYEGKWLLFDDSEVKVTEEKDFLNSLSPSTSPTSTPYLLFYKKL
Sequence of ATP-dependent 6-phosphofructokinase (Trypanosoma brucei brucei) (O15648 whole entry, looked up): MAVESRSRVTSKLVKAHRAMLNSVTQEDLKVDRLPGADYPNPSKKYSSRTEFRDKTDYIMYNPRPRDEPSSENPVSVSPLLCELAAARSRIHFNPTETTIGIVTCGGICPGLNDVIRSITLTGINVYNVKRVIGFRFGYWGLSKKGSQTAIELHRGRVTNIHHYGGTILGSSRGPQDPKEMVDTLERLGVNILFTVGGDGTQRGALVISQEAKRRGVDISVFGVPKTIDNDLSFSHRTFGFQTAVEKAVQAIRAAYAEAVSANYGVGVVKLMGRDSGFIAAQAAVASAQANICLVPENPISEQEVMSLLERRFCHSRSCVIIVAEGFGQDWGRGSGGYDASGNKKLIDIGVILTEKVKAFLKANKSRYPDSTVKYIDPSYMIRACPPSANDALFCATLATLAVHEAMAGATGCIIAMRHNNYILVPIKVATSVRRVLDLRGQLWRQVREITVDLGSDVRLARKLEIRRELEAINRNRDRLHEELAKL
Sequence of Phospholipid hydroperoxide glutathione peroxidase GPX4 (Homo sapiens) (P36969 whole entry, looked up): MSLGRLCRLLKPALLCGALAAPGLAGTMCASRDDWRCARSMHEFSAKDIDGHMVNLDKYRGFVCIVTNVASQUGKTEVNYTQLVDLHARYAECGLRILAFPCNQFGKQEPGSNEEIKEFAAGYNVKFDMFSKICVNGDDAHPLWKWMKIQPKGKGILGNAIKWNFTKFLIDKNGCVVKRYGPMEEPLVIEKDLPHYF

CC(C)CN(C[C@@H](O)[C@H](Cc1ccccc1)NC(=O)O[C@H]1CCOC1)S(=O)(=O)c1ccc(N)cc1
inactive: outcome [1] | Potency [2] | Potency [3] | Potency [4] | Potency [5] | Potency [6] | Potency [7] | Potency [8] | activity, negative = inhibition ([9]; parasite line A) -4.85% | activity, negative = inhibition ([9]; parasite line B) -24.9% | Potency (3D7) | Potency (AA1029) | Potency (AS120) | Potency (ATS189) | Potency (ATS95) | Potency (C2A) | Potency (CP185) | Potency (CP191) | Potency (CP192) | Potency (CP194) | Potency (CP201) | Potency (CP215) | Potency (CP217) | Potency (CP237) | Potency (CP238) | Potency (CP247) | Potency (CP250) | Potency (CP252) | Potency (CP256) | Potency (CP260) | Potency (CP262) | Potency (CP265) | Potency (CP266) | Potency (CP269) | Potency (CP297) | Potency (CP315) | Potency (CP329) | Potency (DFO2036) | Potency (DIV17) | Potency (Dd2) | Potency (ECU) | Potency (FAB9) | Potency (GB4) | Potency (HB3) | Potency (JCK) | Potency (N140) | Potency (PAD) | Potency (PC15) | Potency (PC26) | Potency (PC49) | Potency (SC27B) | Potency (TAB109) | Potency (TAB113) | Potency (TAB165)
active: Potency (7G8) 10 µM
